In article PMC7862700, “An all-to-all approach to the identification of sequence-specific readers for epigenetic DNA modifications on cytosine”:

Experiments:
Assay in all cases: DAPPL (digital affinity profiling via proximity ligation, sequencing); 10 mM Tris-HCl pH 7.5, 50 mM NaCl, 1 mM DTT, 4% glycerol, room temperature, 30 min; GST-TFs on glutathione beads, 16-mer random dsDNA library, 0.1% formaldehyde crosslink after washing; high values mean tight binding
FEV = target: T1, FEV (Homo sapiens, UniProt Q99581 1-238); conditions: protein: recombinant; tags: N-terminal GST; dsDNA, one strand shown
T1 sequence: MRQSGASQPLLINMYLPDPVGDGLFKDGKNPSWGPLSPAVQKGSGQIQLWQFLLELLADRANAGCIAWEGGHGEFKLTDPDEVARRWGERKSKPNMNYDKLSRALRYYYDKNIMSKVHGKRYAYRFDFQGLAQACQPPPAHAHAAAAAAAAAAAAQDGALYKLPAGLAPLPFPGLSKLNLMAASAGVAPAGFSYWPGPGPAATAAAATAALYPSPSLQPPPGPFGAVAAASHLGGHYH
How it was run: (§1)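 Pools of DNA-barcoded human transcription factors, expressed in yeast as GST fusions on glutathione beads and combined with a tag-only sample, were incubated with 200 nmole of a 16-mer random double-stranded DNA library. Incubation took 30 min at room temperature in Tris/NaCl/DTT/glycerol buffer and was followed by washing, 0.1% formaldehyde crosslinking, proximity ligation (BsaI/T4 ligase, 1 h, 37 °C), PCR amplification and sequencing on an Illumina NextSeq500. Binding signal is the ratio of a hexamer's read frequency for a factor to its frequency for the tag-only sample.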

ETV5 = ETV5 (Homo sapiens, UniProt P41161 1-510); conditions: protein: recombinant; tags: N-terminal GST; dsDNA, one strand shown
How it was run: as §1

HSF1 = HSF1 (Homo sapiens, UniProt Q00613 1-529); conditions: protein: recombinant; tags: N-terminal GST; chain copies: 3; dsDNA, one strand shown
How it was run: as §1

SPIC = target: T2, SPIC (Homo sapiens, UniProt Q8N5J4 1-248); conditions: protein: recombinant; tags: N-terminal GST; dsDNA, one strand shown
T2 sequence: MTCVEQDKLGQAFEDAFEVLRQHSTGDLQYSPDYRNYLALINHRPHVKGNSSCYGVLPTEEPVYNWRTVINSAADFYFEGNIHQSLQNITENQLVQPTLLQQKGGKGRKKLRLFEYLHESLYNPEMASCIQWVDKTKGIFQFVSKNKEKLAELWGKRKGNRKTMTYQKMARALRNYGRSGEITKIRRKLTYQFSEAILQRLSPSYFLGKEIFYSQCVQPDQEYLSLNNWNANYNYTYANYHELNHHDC
How it was run: as §1

ELF4 = ELF4 (Homo sapiens, UniProt Q99607 1-663); conditions: protein: recombinant; tags: N-terminal GST; dsDNA, one strand shown
How it was run: as §1

ELK4 = target: T3, ELK4 (Homo sapiens, UniProt P28324-2 1-405); conditions: protein: recombinant; tags: N-terminal GST; dsDNA, one strand shown
T3 sequence: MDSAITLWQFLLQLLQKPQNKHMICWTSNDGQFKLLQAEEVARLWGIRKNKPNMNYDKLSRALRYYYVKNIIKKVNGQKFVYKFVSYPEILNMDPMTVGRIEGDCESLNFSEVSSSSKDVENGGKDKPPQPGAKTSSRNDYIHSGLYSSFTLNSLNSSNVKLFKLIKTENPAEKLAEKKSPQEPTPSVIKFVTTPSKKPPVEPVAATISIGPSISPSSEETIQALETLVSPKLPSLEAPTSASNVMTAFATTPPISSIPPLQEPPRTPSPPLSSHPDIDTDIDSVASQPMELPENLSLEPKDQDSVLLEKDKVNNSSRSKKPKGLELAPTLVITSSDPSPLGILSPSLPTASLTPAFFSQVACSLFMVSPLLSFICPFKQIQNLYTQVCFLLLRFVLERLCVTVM
How it was run: as §1

ETV2 = target: T4, ETV2 (Homo sapiens, UniProt O00321 1-342); conditions: protein: recombinant; tags: N-terminal GST; dsDNA, one strand shown
T4 sequence: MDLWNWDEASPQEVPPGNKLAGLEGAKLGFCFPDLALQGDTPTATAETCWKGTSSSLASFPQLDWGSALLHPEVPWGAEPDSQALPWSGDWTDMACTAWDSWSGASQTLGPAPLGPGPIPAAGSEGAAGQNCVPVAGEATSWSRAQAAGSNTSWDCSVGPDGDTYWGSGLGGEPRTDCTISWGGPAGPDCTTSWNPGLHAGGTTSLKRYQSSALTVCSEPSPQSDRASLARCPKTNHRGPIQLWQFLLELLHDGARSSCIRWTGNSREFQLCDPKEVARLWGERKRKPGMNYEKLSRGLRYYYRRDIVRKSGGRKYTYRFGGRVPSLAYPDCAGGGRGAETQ
How it was run: as §1

ELF3 = target: T5, ELF3 (Homo sapiens, UniProt P78545 1-371); conditions: protein: recombinant; tags: N-terminal GST; dsDNA, one strand shown
T5 sequence: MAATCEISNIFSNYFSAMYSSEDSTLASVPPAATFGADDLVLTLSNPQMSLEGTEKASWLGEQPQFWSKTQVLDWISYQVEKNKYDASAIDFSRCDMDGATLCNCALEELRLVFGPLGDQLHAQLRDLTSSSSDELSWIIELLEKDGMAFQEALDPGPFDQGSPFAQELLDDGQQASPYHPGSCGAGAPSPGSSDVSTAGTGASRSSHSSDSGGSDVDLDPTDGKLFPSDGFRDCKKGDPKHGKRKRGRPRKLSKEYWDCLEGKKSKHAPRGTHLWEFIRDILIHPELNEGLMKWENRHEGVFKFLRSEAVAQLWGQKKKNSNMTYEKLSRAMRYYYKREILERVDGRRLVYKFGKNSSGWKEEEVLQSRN
How it was run: as §1

ETV1 = ETV1 (Homo sapiens, UniProt P50549 1-477); conditions: protein: recombinant; tags: N-terminal GST; dsDNA, one strand shown
How it was run: as §1

ERF = target: T6, ERF (Homo sapiens, UniProt P50548 1-548); conditions: protein: recombinant; tags: N-terminal GST; dsDNA, one strand shown
T6 sequence: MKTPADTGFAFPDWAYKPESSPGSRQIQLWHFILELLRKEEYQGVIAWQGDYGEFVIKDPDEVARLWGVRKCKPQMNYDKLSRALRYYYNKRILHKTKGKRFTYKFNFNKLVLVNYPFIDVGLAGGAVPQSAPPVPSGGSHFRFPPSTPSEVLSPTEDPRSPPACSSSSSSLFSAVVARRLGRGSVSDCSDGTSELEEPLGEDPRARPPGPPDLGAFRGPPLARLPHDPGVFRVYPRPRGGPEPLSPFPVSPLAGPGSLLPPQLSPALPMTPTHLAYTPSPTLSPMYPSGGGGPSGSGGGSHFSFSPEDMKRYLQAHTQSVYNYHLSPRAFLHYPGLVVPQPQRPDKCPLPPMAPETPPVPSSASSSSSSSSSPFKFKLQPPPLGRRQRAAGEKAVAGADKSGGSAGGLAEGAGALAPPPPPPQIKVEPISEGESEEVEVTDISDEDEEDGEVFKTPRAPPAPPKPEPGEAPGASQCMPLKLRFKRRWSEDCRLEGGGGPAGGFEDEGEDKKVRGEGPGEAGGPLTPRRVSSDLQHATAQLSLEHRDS
How it was run: as §1

ETV3L = target: T7, ETV3L (Homo sapiens, UniProt Q6ZN32 1-361); conditions: protein: recombinant; tags: N-terminal GST; dsDNA, one strand shown
T7 sequence: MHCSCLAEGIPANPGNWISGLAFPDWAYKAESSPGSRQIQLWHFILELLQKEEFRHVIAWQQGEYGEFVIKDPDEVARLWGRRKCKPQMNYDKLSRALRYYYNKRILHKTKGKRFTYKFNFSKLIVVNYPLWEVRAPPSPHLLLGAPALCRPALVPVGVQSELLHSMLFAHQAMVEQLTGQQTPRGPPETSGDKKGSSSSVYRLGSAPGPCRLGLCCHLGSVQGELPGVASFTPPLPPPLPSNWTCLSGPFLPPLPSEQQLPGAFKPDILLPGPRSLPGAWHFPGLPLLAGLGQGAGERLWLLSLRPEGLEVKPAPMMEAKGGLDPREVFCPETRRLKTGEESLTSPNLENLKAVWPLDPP
How it was run: as §1

ETS2 = target: T8, ETS2 (Homo sapiens, UniProt P15036 1-469); conditions: protein: recombinant; tags: N-terminal GST; dsDNA, one strand shown
T8 sequence: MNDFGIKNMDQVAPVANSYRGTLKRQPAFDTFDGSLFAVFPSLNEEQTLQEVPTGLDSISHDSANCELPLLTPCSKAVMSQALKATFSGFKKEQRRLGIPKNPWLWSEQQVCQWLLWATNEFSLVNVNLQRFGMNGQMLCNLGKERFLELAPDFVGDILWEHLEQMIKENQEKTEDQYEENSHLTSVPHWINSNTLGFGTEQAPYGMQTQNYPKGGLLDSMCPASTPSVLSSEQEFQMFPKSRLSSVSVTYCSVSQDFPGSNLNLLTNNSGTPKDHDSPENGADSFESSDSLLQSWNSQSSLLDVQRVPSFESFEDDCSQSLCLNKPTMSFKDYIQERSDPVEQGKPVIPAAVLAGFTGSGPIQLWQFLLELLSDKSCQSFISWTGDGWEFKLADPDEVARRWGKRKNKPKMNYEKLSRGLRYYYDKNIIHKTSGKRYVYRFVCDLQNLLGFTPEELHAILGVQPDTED
How it was run: as §1

SPDEF = target: T9, SPDEF (Homo sapiens, UniProt O95238 1-335); conditions: protein: recombinant; tags: N-terminal GST; dsDNA, one strand shown
T9 sequence: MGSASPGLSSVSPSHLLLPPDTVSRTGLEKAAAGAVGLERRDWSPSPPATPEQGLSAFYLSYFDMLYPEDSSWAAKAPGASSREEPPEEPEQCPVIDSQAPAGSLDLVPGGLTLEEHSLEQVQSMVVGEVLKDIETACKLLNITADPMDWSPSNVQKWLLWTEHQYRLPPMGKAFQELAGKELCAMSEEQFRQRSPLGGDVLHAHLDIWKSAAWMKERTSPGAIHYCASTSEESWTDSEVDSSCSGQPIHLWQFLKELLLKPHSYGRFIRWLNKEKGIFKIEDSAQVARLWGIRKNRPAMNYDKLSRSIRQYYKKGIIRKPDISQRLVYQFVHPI
How it was run: as §1

ETV7 = target: T10, ETV7 (Homo sapiens, UniProt Q9Y603 1-341); conditions: protein: recombinant; tags: N-terminal GST; dsDNA, one strand shown
T10 sequence: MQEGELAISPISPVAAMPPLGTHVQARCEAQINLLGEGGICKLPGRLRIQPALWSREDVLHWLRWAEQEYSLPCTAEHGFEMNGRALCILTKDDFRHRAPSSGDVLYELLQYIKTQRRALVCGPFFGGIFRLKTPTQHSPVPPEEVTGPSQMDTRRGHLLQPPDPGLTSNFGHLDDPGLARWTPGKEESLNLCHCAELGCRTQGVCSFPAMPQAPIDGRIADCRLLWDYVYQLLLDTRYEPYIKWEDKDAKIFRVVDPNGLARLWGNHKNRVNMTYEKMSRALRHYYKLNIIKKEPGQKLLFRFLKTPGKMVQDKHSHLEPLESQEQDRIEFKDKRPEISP
How it was run: as §1

ELF5 = target: T11, ELF5 (Homo sapiens, UniProt Q9UKW6-2 1-255); conditions: protein: recombinant; tags: N-terminal GST; dsDNA, one strand shown
T11 sequence: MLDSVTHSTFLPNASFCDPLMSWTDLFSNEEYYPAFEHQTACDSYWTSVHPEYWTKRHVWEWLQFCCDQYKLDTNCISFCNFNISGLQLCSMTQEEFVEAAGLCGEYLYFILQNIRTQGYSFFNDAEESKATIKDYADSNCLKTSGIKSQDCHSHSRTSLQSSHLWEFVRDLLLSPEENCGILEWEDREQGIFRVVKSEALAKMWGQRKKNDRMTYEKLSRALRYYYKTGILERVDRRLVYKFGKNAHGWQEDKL
How it was run: as §1

ETV3 = target: T12, ETV3 (Homo sapiens, UniProt P41162-2 1-143); conditions: protein: recombinant; tags: N-terminal GST; dsDNA, one strand shown
T12 sequence: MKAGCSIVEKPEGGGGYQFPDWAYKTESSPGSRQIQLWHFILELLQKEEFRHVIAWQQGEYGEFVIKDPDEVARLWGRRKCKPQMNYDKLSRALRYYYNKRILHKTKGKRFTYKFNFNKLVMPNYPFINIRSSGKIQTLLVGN
How it was run: as §1

ETV6 = ETV6 (Homo sapiens, UniProt P41212 1-452); conditions: protein: recombinant; tags: N-terminal GST; dsDNA, one strand shown
How it was run: as §1

Sequence of HSF1 (Q00613 whole entry): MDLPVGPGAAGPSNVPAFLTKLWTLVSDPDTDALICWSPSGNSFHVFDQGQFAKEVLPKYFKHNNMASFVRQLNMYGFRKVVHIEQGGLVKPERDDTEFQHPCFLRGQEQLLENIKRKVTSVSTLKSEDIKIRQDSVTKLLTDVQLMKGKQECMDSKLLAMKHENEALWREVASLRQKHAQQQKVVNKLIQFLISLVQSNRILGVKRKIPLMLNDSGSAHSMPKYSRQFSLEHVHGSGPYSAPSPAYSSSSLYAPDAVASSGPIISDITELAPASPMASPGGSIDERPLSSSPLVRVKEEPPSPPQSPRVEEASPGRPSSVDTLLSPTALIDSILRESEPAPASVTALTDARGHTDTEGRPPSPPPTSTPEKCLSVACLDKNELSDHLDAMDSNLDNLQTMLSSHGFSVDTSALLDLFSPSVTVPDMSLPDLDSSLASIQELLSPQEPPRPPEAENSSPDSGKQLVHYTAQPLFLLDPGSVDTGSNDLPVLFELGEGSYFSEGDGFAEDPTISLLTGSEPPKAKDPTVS
Sequence of ETV1 (P50549 whole entry): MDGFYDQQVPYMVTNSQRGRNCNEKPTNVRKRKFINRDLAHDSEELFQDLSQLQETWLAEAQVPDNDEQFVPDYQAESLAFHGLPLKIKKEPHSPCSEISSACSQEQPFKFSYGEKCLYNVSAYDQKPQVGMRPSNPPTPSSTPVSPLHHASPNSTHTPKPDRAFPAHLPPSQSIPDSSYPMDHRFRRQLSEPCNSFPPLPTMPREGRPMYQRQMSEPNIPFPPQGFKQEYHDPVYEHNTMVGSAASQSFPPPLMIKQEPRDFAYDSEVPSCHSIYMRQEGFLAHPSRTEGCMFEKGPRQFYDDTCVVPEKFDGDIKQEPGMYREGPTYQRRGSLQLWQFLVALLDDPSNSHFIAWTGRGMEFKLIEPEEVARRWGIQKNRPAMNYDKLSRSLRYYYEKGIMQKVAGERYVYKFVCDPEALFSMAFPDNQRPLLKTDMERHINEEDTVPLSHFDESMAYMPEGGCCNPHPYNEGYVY
Sequence of ETV6 (P41212 whole entry): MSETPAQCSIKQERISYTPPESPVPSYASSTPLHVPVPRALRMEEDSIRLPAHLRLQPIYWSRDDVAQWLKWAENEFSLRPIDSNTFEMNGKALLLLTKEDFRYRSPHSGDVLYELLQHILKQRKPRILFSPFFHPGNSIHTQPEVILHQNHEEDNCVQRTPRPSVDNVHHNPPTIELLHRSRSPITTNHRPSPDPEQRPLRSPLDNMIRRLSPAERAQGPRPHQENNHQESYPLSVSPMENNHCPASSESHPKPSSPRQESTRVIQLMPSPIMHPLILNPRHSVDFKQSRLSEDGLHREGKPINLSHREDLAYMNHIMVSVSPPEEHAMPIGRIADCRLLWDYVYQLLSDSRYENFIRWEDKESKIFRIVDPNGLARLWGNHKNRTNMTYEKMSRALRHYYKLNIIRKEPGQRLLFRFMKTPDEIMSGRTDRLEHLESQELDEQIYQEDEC
Sequence of ETV5 (P41161 whole entry): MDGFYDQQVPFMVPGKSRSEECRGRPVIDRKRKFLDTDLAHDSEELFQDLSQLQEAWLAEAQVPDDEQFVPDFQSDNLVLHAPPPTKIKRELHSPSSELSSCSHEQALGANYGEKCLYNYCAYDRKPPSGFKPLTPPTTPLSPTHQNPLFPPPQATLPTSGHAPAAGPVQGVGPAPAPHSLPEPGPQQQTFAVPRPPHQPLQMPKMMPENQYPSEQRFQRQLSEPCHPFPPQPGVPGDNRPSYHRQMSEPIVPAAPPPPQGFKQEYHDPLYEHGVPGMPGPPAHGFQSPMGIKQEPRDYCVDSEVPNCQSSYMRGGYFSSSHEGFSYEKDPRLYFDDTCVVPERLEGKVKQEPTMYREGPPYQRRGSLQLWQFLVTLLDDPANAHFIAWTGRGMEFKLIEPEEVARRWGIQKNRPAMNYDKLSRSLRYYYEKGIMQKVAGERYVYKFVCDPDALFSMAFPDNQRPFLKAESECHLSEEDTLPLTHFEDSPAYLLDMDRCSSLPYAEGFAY
Sequence of ELF4 (Q99607 whole entry): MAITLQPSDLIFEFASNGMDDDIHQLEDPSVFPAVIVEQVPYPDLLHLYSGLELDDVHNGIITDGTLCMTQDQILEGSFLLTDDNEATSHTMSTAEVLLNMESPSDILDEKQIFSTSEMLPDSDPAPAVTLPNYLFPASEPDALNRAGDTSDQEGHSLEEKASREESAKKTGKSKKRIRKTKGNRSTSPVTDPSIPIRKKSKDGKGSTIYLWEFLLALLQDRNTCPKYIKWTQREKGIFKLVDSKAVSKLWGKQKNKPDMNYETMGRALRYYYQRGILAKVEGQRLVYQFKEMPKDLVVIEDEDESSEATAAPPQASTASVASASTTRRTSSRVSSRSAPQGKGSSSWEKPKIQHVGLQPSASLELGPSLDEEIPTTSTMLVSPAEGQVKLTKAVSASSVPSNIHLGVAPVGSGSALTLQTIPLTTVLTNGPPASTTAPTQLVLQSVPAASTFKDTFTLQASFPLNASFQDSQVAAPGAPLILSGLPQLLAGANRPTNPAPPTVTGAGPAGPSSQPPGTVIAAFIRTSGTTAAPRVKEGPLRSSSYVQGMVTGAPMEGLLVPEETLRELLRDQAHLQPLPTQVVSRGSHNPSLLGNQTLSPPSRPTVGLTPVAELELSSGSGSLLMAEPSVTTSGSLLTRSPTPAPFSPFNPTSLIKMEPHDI

For CCCTCA, the binding signal (FEV) was 1.24 fold enrichment (6-mer frequency, TF over GST control), the binding signal (ETV5) was 1.18 fold enrichment (6-mer frequency, TF over GST control) and the binding signal (HSF1) was 1.03 fold enrichment (6-mer frequency, TF over GST control). For the same sequence, the binding signal (SPIC) was 1.06 fold enrichment (6-mer frequency, TF over GST control), the binding signal (ELF4) was 1.28 fold enrichment (6-mer frequency, TF over GST control) and the binding signal (ELK4) was 1.11 fold enrichment (6-mer frequency, TF over GST control). For the same sequence, the binding signal (ETV2) was 1.29 fold enrichment (6-mer frequency, TF over GST control), the binding signal (ELF3) was 1.17 fold enrichment (6-mer frequency, TF over GST control) and the binding signal (ETV1) was 1.19 fold enrichment (6-mer frequency, TF over GST control). For the same sequence, the binding signal (ERF) was 1.18 fold enrichment (6-mer frequency, TF over GST control), the binding signal (ETV3L) was 1.18 fold enrichment (6-mer frequency, TF over GST control) and the binding signal (ETS2) was 1.14 fold enrichment (6-mer frequency, TF over GST control). The binding signal (SPDEF) was 1.2 fold enrichment (6-mer frequency, TF over GST control), the binding signal (ETV7) was 1.07 fold enrichment (6-mer frequency, TF over GST control) and the binding signal (ELF5) was 1.14 fold enrichment (6-mer frequency, TF over GST control). The binding signal (ETV3) was 1.12 fold enrichment (6-mer frequency, TF over GST control) and the binding signal (ETV6) was 1.09 fold enrichment (6-mer frequency, TF over GST control).
